Experiment [1] can be described thus: NCI Yeast Anticancer Drug Screen. Data for the rad50 strain (AID 155).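 Further: 0% = growth of vehicle-only cultures of the same strain.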 To be noted: S. cerevisiae rad50 strain growth inhibition, hits give high values. In short, it runs like this: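 A DNA repair-deficient yeast mutant serves as the test organism; compound-induced growth inhibition is calculated against vehicle-treated cells.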
Experiment [2] is described as follows: NCI Yeast Anticancer Drug Screen. Data for the mec2-1 strain (AID 157). To be noted: S. cerevisiae mec2-1 strain, hits give high values. In short, it runs like this: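 Growth inhibition is read against vehicle-treated controls after compound exposure of the mec2-1 yeast strain, which is defective in DNA damage repair or cell cycle control.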
Experiment [3] in a line: NCI Yeast Anticancer Drug Screen. Data for the sgs1 mgt1 strain (AID 161).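 Further: 0% = growth of cultures given vehicle only.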 The following applies: S. cerevisiae sgs1 mgt1 strain, hits give high values. An outline of the steps: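 Percent growth inhibition was derived by comparing compound-exposed mutant yeast with vehicle-exposed cultures. The strain carries alterations in DNA damage repair.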
Experiment [4] is described as follows: NCI Yeast Anticancer Drug Screen. Data for the cln2 rad14 strain (AID 165).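 Further: 0% = growth equal to vehicle treated cultures.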 The following applies: S. cerevisiae cln2 rad14 strain, hits give high values. An outline of the steps: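 Growth inhibition, relative to vehicle-treated controls, is the read-out. The test organism is a yeast strain with defined genetic alterations, cln2 rad14.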
Experiment [5] is described as follows: NCI Yeast Anticancer Drug Screen. Data for the bub3 strain (AID 167). To be noted: S. cerevisiae bub3 mutant strain, hits give high values. In short, it runs like this: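 Inhibition values come from growth of compound-treated mutant yeast normalised to vehicle-treated controls.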
Experiment [6] can be described thus: NCI Yeast Anticancer Drug Screen. Data for the mlh1 rad18 strain (AID 175). The following applies: S. cerevisiae mlh1 rad18 strain growth inhibition, hits give high values. An outline of the steps: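 Cells of a genetically altered yeast strain, deficient in DNA damage repair, were treated with compound. Their growth was then compared with that of vehicle-treated cultures to give inhibition.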

Setting [7] is: at 5.0 µM (retest, dose inferred, filed as 0.5).
The mark [8] stands for this setting: at 50.0 µM (retest, dose inferred, filed as 5.0).

Molecules are shown by their SMILES. The panel holds about 79,000 compounds, 15% with a hit somewhere; the sample as a whole holds those more often. A number with no mark means an inactive call. Calls of active or inactive are those of the source. No stated cut-off is given here; in the data, active means growth inhibition above about 70%; inactive means the rest.

In the case of `C=C(CN(C)C)C(=O)c1ccc(OC2OC(COC(C)=O)C(OC(C)=O)C(OC(C)=O)C2OC(C)=O)cc1` (stereo not drawn), the growth inhibition in experiment [1] (setting [7]) is -1%; in experiment [1] (setting [8]), 2%; in experiment [1] (at 50.0 µM), -5.65%; in experiment [2] (setting [7]), 0%; in experiment [2] (setting [8]), 5%; in experiment [2] (at 50.0 µM) it was -18.4%. Moreover, the growth inhibition is 3% in experiment [3] (setting [7]); -43% in experiment [3] (setting [8]); -8.8% in experiment [3] (at 50.0 µM); 7% in experiment [4] (setting [7]); 2% in experiment [4] (setting [8]); 10.4% in experiment [4] (at 50.0 µM). Besides, the growth inhibition in experiment [5] (setting [7]) was 15%; in experiment [5] (setting [8]) it was 4%; in experiment [5] (at 50.0 µM) it was -3.75%; in experiment [6] (setting [7]) it was 5%; in experiment [6] (setting [8]), 2%; in experiment [6] (at 50.0 µM), -18.9%.

Turning to `CN(C)CC/C(=N\Nc1ccc(Cl)c(Cl)c1)c1ccccc1`, the growth inhibition in experiment [1] (setting [7]) is 88% (active); in experiment [1] (setting [8]) it was 99% (active); in experiment [1] (at 50.0 µM), 99.5% (active); in experiment [2] (setting [7]) it was 69%; in experiment [2] (setting [8]) it was 100% (active); in experiment [2] (at 50.0 µM), 97.9% (active). Also, the growth inhibition in experiment [3] (setting [7]) is 98% (active); in experiment [3] (setting [8]) it was 100% (active); in experiment [3] (at 50.0 µM) it was 99.6% (active); in experiment [4] (setting [7]), 34%; in experiment [4] (setting [8]), 99% (active); in experiment [4] (at 50.0 µM) it was 99.5% (active). The growth inhibition in experiment [5] (setting [7]) is 82% (active); in experiment [5] (setting [8]) it was 100% (active); in experiment [5] (at 50.0 µM), 99.6% (active); in experiment [6] (setting [7]) it was 95% (active); in experiment [6] (setting [8]) it was 99% (active); in experiment [6] (at 50.0 µM), 99.2% (active).

Take `C=C1C(=O)OC2C1CCC(=C)C1CC(O)C(=C)C12` (stereo not drawn): the growth inhibition in experiment [1] (setting [7]) is 3%; in experiment [1] (setting [8]), 44%; in experiment [1] (at 50.0 µM) it was 92.2% (active); in experiment [2] (setting [7]), 11%; in experiment [2] (setting [8]), 64%; in experiment [2] (at 50.0 µM), 94.2% (active). Moreover, the growth inhibition in experiment [3] (setting [7]) was 0%; in experiment [3] (setting [8]), 70% (active); in experiment [3] (at 50.0 µM), 93.6% (active); in experiment [4] (setting [7]), 10%; in experiment [4] (setting [8]), 39%; in experiment [4] (at 50.0 µM), 92.4% (active). Moreover, the growth inhibition was 2% in experiment [5] (setting [7]); 65% in experiment [5] (setting [8]); 92.5% (active) in experiment [5] (at 50.0 µM); 8% in experiment [6] (setting [7]); 70% (active) in experiment [6] (setting [8]); 31.4% in experiment [6] (at 50.0 µM).

For `O=C(n1c2ccccc2c2n[nH]c(=S)nc21)C(F)(F)F`, the growth inhibition was 1% in experiment [1] (setting [7]); -6% in experiment [1] (setting [8]); 82.7% (active) in experiment [1] (at 50.0 µM); 0% in experiment [2] (setting [7]); -2% in experiment [2] (setting [8]); 39.1% in experiment [2] (at 50.0 µM). In addition, the growth inhibition in experiment [3] (setting [7]) is -3%; in experiment [3] (setting [8]), -2%; in experiment [3] (at 50.0 µM), 83.5% (active); in experiment [4] (setting [7]) it was -2%; in experiment [4] (setting [8]), -2%; in experiment [4] (at 50.0 µM), 25.3%. Besides, the growth inhibition in experiment [5] (setting [7]) was 3%; in experiment [5] (setting [8]), -1%; in experiment [5] (at 50.0 µM), 52.8%; in experiment [6] (setting [7]), -5%; in experiment [6] (setting [8]), 0%; in experiment [6] (at 50.0 µM) it was 89.3% (active).

`C/C(=N/NC(N)=S)C(CN(C)C)C(C1=C(O)c2ccccc2OC1)c1ccccc1` (stereo not drawn): the growth inhibition is 8% in experiment [1] (setting [7]); 8% in experiment [1] (setting [8]); 68% in experiment [1] (at 50.0 µM); 2% in experiment [2] (setting [7]); 2% in experiment [2] (setting [8]); 52.5% in experiment [2] (at 50.0 µM). In addition, the growth inhibition in experiment [3] (setting [7]) was 4%; in experiment [3] (setting [8]), 4%; in experiment [3] (at 50.0 µM), 78.3% (active); in experiment [4] (setting [7]), -1%; in experiment [4] (setting [8]) it was -1%; in experiment [4] (at 50.0 µM), 65.8%. The growth inhibition was 12% in experiment [5] (setting [7]); 12% in experiment [5] (setting [8]); 65.2% in experiment [5] (at 50.0 µM); 0% in experiment [6] (setting [7]); 0% in experiment [6] (setting [8]); 66.8% in experiment [6] (at 50.0 µM).

Turning to `CN(Cc1cc(C(C)(C)C)cc(Br)c1O)Cc1cc(C(C)(C)C)cc(Br)c1O`, the growth inhibition in experiment [1] (setting [7]) was 2%; in experiment [1] (setting [8]), 24%; in experiment [1] (at 50.0 µM), 72% (active); in experiment [2] (setting [7]), -2%; in experiment [2] (setting [8]) it was 91% (active); in experiment [2] (at 50.0 µM), 86.2% (active). For the same compound, the growth inhibition is -9% in experiment [3] (setting [7]); 64% in experiment [3] (setting [8]); 58.8% in experiment [3] (at 50.0 µM); -11% in experiment [4] (setting [7]); 87% (active) in experiment [4] (setting [8]); 89.5% (active) in experiment [4] (at 50.0 µM). Moreover, the growth inhibition was -11% in experiment [5] (setting [7]); 71% (active) in experiment [5] (setting [8]); 81.3% (active) in experiment [5] (at 50.0 µM); -8% in experiment [6] (setting [7]); 84% (active) in experiment [6] (setting [8]); 61.1% in experiment [6] (at 50.0 µM).

These data come from PubChem BioAssay (NCI).
